For one compound, outcome results are on record in PubChem BioAssay AID434992 (The Scripps Research Institute Molecular Screening Center, 2010).

Calls of active or inactive are those of the source. No rule for the calls is given here.

A short description of this test: PubChem AID 434992.

Regarding `FC(F)(F)c1ccc2c(c1)Nc1ccccc1S2`, the outcome was inactive.
